Screening data (PubChem BioAssay)
GSH bead fluor: GSH bead compound fluorescence profile; GSH beads flow cytometry, compound fluorescence 488/530 nm; active compounds read high; fluorescence (KMESF) at 10 µM; 190,000 tested, 0.25% active; AID 1776; in the data active means fluorescence above about 89;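 further: glutathione beads carrying GST-tagged Bcl family fusion proteins plus one bare bead set; values are compound well signal with DMSO vehicle wells as background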
Avidin bead fluor: avidin bead compound fluorescence profile | Avidin beads, compound fluorescence 488/530 nm, flow cytometry; active compounds read high | fluorescence (KMESF) at 10 µM | 220,000 tested, 0.38% active; in the data active means fluorescence above about 47
RGS7-Gao: human RGS7-Galphao interaction regulation; 220,000 tested, 0.35% active; Multiplexed bead flow cytometry, RGS7-Galphao binding; actives lie on both sides; AID 1439; P09471; binding response (% of control), % at 10 µM; in the data active means binding response below about 49% or above about 150%; inconclusive means no clear call, values can overlap the other calls; inactive means in between;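 further: fluorescent Galphao held in activated GDP-AlF4 state binding bead-coupled RGS7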
Target sequence (P09471 whole entry, looked up): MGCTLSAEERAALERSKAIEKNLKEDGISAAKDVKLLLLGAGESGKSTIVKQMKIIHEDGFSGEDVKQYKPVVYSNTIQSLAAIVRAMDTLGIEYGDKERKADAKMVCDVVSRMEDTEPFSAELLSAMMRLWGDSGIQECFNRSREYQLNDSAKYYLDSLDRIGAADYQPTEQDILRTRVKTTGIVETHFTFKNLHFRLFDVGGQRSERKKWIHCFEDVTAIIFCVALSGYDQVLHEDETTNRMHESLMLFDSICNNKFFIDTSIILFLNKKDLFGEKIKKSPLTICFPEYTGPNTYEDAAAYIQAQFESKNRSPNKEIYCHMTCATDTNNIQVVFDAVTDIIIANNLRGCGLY
RGS8-Gao: modulates binding of RGS8 to human Galphao; multiplexed bead flow cytometry; actives lie on both sides; response (percent of control binding), % at 10 µM; 220,000 tested, 0.34% active; in the data active means response below about 60% or above about 140%; inactive means in between;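 further: Galphao activated as the GDP aluminium fluoride complex binding bead-coupled RGS8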
RGS16-Gao: RGS16-Galphao interaction regulator (human); O15492+P09471; bead-based flow cytometry RGS16-Galphao binding, fluorescence; actives lie on both sides; binding response (% of control), % at 10 µM; 220,000 tested, 0.38% active; AID 1441;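 further: Galphao activated by GDP with aluminum fluoride before binding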
Target sequence (O15492 whole entry, looked up): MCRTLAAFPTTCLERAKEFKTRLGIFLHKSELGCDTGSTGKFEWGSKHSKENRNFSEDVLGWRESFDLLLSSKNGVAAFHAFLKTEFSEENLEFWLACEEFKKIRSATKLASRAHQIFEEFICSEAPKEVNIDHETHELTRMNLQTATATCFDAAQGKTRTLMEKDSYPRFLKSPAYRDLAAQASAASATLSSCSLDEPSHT
Target sequence (P09471 whole entry, looked up): as the sequence (P09471 whole entry, looked up) above
RGS4-Gao reg: human RGS4-Galphao interaction regulation; Multiplexed bead flow cytometry, RGS4-Galphao binding; actives lie on both sides; binding response (% of control), % at 10 µM; 220,000 tested, 0.33% active; AID 1415; P09471; in the data active means binding response below about 49% or above about 150%; inactive means in between;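 further: fluorescent Galphao activated with aluminum fluoride binding bead-coupled RGS4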
RGS-Gao: RGS4-Galphao interaction regulator (human); shares compounds with RGS16-Gao; multiplexed bead flow cytometry, RGS–Galpha-o binding; RGS4–Galpha-o binding response, % at 10 µM; 1,600 tested, 99% active; AID 1504;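 further: fluorescently labeled Galpha-o bound to GDP with aluminium fluoride binding biotinylated RGS beads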
Biotin-avidin: biotin-avidin bead binding disruption counter-screen | shares compounds with RGS16-Gao | streptavidin beads, fluorescein-biotin binding, flow cytometry | 1,700 tested, under 10 active | AID 1783 | inhibition, % at 10 µM;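 active means inhibition above 50%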;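 further: median green fluorescence of gated singlet beads compared with DMSO control wells; 0% = DMSO wells and 100% = complete loss of bead fluorescence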
RGS8-Gao confirm: RGS8-Galphao interaction regulation, single point confirmation; shares compounds with RGS16-Gao; bead-based flow cytometry RGS8-Galphao binding, fluorescence; actives lie on both sides; binding response (% of control), % at 10 µM; 1,700 tested, 3% active; AID 1836; in the data active means binding response below about 72% or above about 130%; inactive means in between;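 further: Galphao activated as GDP AlF4 complex before binding bead RGS8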
RGS7-Gao single: confirmation of regulators of human RGS7-Galphao interaction. 1,700 tested, 7.8% active. response (percent of control binding), % at 10 µM. shares compounds with RGS16-Gao. AID 1837. bead-based flow cytometry RGS7-Galphao binding; actives lie on both sides; in the data active means response below about 75% or above about 130%; inactive means in between;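 further: fluorescent Galphao activated with GDP and aluminum fluoride binding bead-coupled RGS7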
RGS16-Gao conf: confirmation of regulators of human RGS16-Galphao interaction. response (% of control binding), % at 10 µM. shares compounds with RGS16-Gao. 1,700 tested, 4% active. bead-based flow cytometry, RGS16-Galphao binding; actives lie on both sides; in the data active means response below about 74% or above about 130%; inactive means in between;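 further: Galphao activated as the GDP aluminium fluoride complex binding bead-coupled RGS16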
RGS4-Gao confirm: RGS4-Galphao interaction regulation, single point confirmation; shares compounds with RGS16-Gao; RGS4-Galphao binding, multiplexed bead flow cytometry; actives lie on both sides; binding response (% of control), % at 10 µM; 1,700 tested, 4% active; AID 1840; in the data active means binding response below about 74% or above about 130%; inactive means in between
RGS19-Gao conf: confirmation of regulators of human RGS19-Galphao interaction | 1,700 tested, 5% active | AID 1841 | bead-based flow cytometry RGS19-Galphao binding; actives lie on both sides | response (percent of control binding), % at 10 µM | shares compounds with RGS16-Gao; in the data active means response below about 50% or above about 160%; inactive means in between;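 further: 100% = no compound control and 0% = blank background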
Active calls of the source: *; ? = inconclusive; / = not tested or not shown; ! = a repeat was not active; [ ] = remark or other dose. The list is not random: actives were taken first. Their share in the collection is about 1.2%. Unless noted, how the calls were made is not given here.

SMILES	GSH bead fluor	Avidin bead fluor	RGS7-Gao	RGS8-Gao	RGS16-Gao	RGS4-Gao reg	Biotin-avidin	RGS8-Gao confirm	RGS7-Gao single	RGS16-Gao conf	RGS4-Gao confirm	RGS19-Gao conf	others
CC(C(=O)c1ccc(-c2ccccc2)cc1)[n+]1cccc(NC(=O)c2ccccc2)c1 (stereo unspecified)	/	/	/	/	/	/	3	106	111	102	108	84
CC(=O)C1=C(O)C(=O)N(Cc2ccccc2)C1c1cccs1 (stereo unspecified)	68	171*	202*[activator]	101	106	119	-1	99	94	99	99	100	RGS-Gao=119*
COC(=O)Cc1c(C)nc2nc(NCc3ccc(Cl)cc3)[nH]n2c1=O	15	86*	151*[activator]	118	178*[activator]	155*[activator]	2	100	100	102	100	89
CC(=O)Nc1ccccc1-c1nc2ccc(C(=O)N3CCN(c4cc(C)ccc4C)CC3)cc2[nH]c1=O	29	78*	168*[activator]	102	110	111	10	99	74*	86	84	59	RGS-Gao=111*
CCOc1ccc(C(=O)Nc2ccccc2N2CCCC2)cc1	27	6	117	113	115	116	/	/	/	/	/	/
O=C(/C=C/c1cccc([N+](=O)[O-])c1)n1cnc2ccccc21	14	14	100	99	98	96	/	/	/	/	/	/
Cc1ccc(-n2c(C)cc(C(=O)COc3c(CO)cc(F)cc3CO)c2C)cc1C	10	4	115	153*[activator]	332	116	2	105	104	104	103	108	RGS-Gao=116*
COc1cc(CC(=O)N2CCc3ccccc32)cc(OC)c1OC	44	/	/	/	/	146	2	100	99	98	98	98
Cc1nc2ccccc2nc(C)c1=NO	13	8	94	101	99	100	/	/	/	/	/	/
CC1(C)CCC(C)(C)NC(=S)N1	17	9	98	80	15*	99	-1	86	71*	84	82	84	RGS-Gao=99*
O=C(Cc1c[nH]c2ccccc12)Nc1ccc(N2CCOCC2)cc1	16	9	101	103	97	107	/	/	/	/	/	/
CCN(CC)c1ccc(NC(=O)c2ccc(=O)[nH]c2)cc1S(=O)(=O)Nc1ccccc1OC	13	20	116	92	83	95	/	/	/	/	/	/
CC1=NCCN1CCNC(=O)Nc1ccc(F)cc1	/	8	?	113	109	120	/	/	/	/	/	/
Nc1c(C(=O)NCC2CCCO2)sc2nc3c(c(-c4ccco4)c12)CC/C3=C\c1ccco1 (stereo unspecified)	5	1	44*	71	89	73	2	70*	52*	70*	75	24*	RGS-Gao=73*
Cc1cccc(N2CCN(S(=O)(=O)c3cccc4nonc34)CC2)c1C	13	9	102	101	102	102	/	/	/	/	/	/
CCc1cccc(NC(=O)Cn2c3[n+](c4ccc(C(F)(F)F)cc42)CCCCC3)c1	9	4	126	147*[activator]	238*[activator]	128	-1	106	108	105	108	113	RGS-Gao=128*
Cc1ccc(-c2nn3c(C)nnc3c3ccccc23)cc1S(=O)(=O)NCCO	24	73*	172*[activator]	105	111	115	1	98	96	98	102	88	RGS-Gao=115*
O=C(CSc1ccccc1)NCCCc1ccccc1	17	9	94	100	98	96	/	/	/	/	/	/
COc1ccc(OC)c(S(=O)(=O)N2CCC(C(=O)NCCc3ccc(OC)c(OC)c3)CC2)c1	17	/	/	/	/	/	2	102	103	106	102	117
COc1cc(OC)cc(-c2nc(-c3ccccc3OC)no2)c1	65	-2	10*	14*	3.8*	0.9*	-2	109	109	109	111	110
CCCN(CCC)c1nc(C#N)nc(N(CCC)CCC)n1	11	1	54	48*	29	96	1	98	101	102	96	93	RGS-Gao=96*
Cc1ccccc1NC(=O)COC(=O)c1cc(=O)c2ccccc2o1	15	9	37*	48*	35	41*	0	104	101	106	103	108
CCC(=O)NC1=C(Cl)C(=O)C(NC(=O)CC)=C(Cl)C1=O	/	3	?	53*	8.6*	73	-2	35*	54*	-3.1*	77	-6.5*	RGS-Gao=73*
Cc1ccc(S(=O)(=O)N(Cc2cc3cc4c(cc3[nH]c2=O)OCCO4)CC2CCCO2)cc1 (stereo unspecified)	22	11	101	103	98	96	/	/	/	/	/	/
CCCC(=O)NCn1nnc(-c2ccc(Cl)cc2)n1	43	50*	295*[activator]	121	273*[activator]	346*[activator]	0	103	103	103	103	99
O=C(CSc1nnc(-c2ccc(F)cc2)o1)Nc1ccc(S(=O)(=O)N2CCCC2)cc1	5	6	101	102	108	103	/	/	/	/	/	/
O=C(CN(Cc1ccccc1)S(=O)(=O)c1ccccc1)N1CCOCC1	11	8	100	101	98	100	/	/	/	/	/	/
O=C(CSCc1ccccc1Br)N/N=C/c1ccccc1C(=O)O	10	4	101	100	100	97	/	/	/	/	/	/
COc1ccc(-n2c(SCC(N)=O)nnc2-c2cccnc2)cc1	26	/	103	/	/	106	1	102	101	100	101	96
COC(=O)CC(NC(=O)Nc1ccc(C)cc1)c1cccc([N+](=O)[O-])c1 (stereo unspecified)	11	1	4.0*	26*	20*	28*	0	104	101	104	100	116
